PubChem BioAssay AID1499 (Sanford-Burnham Center for Chemical Genomics, 2009)
Among all 93,000 compounds or so, about 65 (0.07%) were called active.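 How the source made its calls: active means 10 µM primary screen giving 50% or more activity, confirmed by 40% or more on retest at that dose; inactive means the rest.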 What follows is part of a selection rich in actives, with near analogues and random picks from the rest.

The compounds below were run against Integrin beta-2 (Homo sapiens) + Integrin alpha-M (Homo sapiens) (UniProt P05107+P11215) (assay: enhancers of CD11b/CD18 adhesion to fibrinogen, primary screen, K562 cells, luminescence (AID 1499)). Conditions: ATPlite luminescence, at 10 µM, active compounds read high.
Chain of Integrin beta-2 (Homo sapiens) + Integrin alpha-M (Homo sapiens) (P05107 whole entry, looked up, other chains not shown): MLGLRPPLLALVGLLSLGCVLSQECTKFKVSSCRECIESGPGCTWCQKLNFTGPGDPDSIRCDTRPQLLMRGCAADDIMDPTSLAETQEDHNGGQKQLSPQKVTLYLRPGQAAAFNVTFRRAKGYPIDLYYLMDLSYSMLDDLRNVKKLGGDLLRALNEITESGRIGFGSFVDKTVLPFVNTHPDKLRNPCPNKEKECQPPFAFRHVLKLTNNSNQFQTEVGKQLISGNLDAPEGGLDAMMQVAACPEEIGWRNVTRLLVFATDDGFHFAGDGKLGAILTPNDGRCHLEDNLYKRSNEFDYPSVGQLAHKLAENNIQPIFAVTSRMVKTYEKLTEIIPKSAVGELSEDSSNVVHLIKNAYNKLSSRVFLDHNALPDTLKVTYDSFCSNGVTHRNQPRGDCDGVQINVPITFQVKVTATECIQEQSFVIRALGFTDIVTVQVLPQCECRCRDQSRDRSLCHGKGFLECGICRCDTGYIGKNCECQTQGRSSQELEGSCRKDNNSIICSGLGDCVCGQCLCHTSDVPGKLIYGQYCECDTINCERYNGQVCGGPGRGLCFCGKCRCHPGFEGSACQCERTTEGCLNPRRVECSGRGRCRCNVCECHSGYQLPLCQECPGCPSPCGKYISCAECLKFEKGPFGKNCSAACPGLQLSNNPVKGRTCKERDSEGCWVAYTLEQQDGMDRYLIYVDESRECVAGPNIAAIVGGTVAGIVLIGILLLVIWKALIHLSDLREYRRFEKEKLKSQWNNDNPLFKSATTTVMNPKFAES

| Compound | activation |
| --- | --- |
| Fc1ccccc1CNC(=S)Nc1ccc(Cl)cc1 | -7.2% (inactive) |
| COc1cccc(NC(=O)C(Sc2nc3ccccc3c(=O)n2CC(C)C)c2ccccc2)c1 (configuration not stated) | 1% (inactive) |
| Cc1cccc2cc(CN(Cc3cccs3)C(=S)NCc3ccco3)c(=O)[nH]c12 | 3.8% (inactive) |
| Cc1ccc(NC(=O)C(=O)NCc2ccc(/C=N/NC(=O)c3c(C)nc4cc(C)ccn34)o2)cc1 | 100% (inactive) |
| CC(NC(=S)Nc1ccccc1)C1COc2ccccc2O1 (configuration not stated) | -1.1% (inactive) |
| C=CCSc1nc(Cc2ccc(Cl)cc2)nc2ccccc12 | 69.1% (active) |
| Cc1csc(=Nc2ccccc2)n1CCO | 0.8% (inactive) |
| Cc1ccc(-c2csc(NC(=O)c3cccs3)n2)cc1 | 3.8% (inactive) |
| CC1CCN(c2ccc(C(=O)NCc3ccc4c(c3)OCO4)cc2[N+](=O)[O-])CC1 | 0.5% (inactive) |
| COc1cc2c3c(c1)/C(=C1/SC(=S)NC1=O)C(=O)N3C(C)(C)C=C2C | -7.7% (inactive) |
| COCCCNC(=O)Cn1cc(/C=C(\C#N)C(=O)N2CCN(c3ccccc3)CC2)c2ccccc21 | 0% (inactive) |
| CC(C)Nc1nnc(SCC(=O)/C=C2\N(C)c3ccccc3C2(C)C)s1 | 0% (inactive) |
| COc1cc(Cl)c(C)cc1NC(=O)[C@@H]1CCCN1C(=O)c1cccs1 | -2.3% (inactive) |
| N#CCOc1ccc(C2=NO[C@@H]3[C@@H]4C[C@@H]([C@H]5C(=O)N(c6ccc7c(c6)OCO7)C(=O)[C@@H]45)[C@H]23)cc1 | 0.6% (inactive) |
| CCc1c(C)sc(NC(=O)/C=C/c2ccc3c(c2)OCO3)c1C(=O)OC | 9.1% (inactive) |
| O=C1N(c2ccc(Cl)cc2)C(c2ccc(Cl)cc2)N2CCCN12 (configuration not stated) | 3.2% (inactive) |
| O=C(COC(=O)CSc1nnc(-c2ccc(Cl)cc2)o1)Nc1cc(Cl)cc(Cl)c1 | 25.1% (inactive) |
| COc1ccc(C2Nc3ccccc3C(=O)N2c2ccc(F)cc2)cc1Cn1nnc2ccccc21 (configuration not stated) | -1.9% (inactive) |
| CN1CCN(c2ccc(S(=O)(=O)Nc3ccccc3)cc2[N+](=O)[O-])CC1 | -2.2% (inactive) |
| COCCn1c(C)cc(C2=NNC(=Nc3ccc(F)cc3)SC2)c1C | 120% (active) |
| COC(=O)c1ccc(OCC(O)CN(CCO)CC(O)Cn2ccc3ccccc32)cc1 (configuration not stated) | 8.9% (inactive) |
| Cc1nn(C)c(Oc2ccccc2)c1CCNS(=O)(=O)c1ccc(F)cc1 | 4.8% (inactive) |
| COc1ccccc1OCCC(=O)OCC(=O)NCc1ccccc1 | 3.3% (inactive) |

| Compound | activation |
| --- | --- |
| Cc1ccc(-c2nnc(SCC(=O)N/N=C/c3cccs3)n2-c2ccc(C)cc2)cc1 | 9% (inactive) |
| Cc1ccc(OCC(=O)Nc2ccccc2Sc2ccc(Cl)cc2)c([N+](=O)[O-])n1 | -1% (inactive) |
| COc1ccc(CCNC(=O)CSc2nc(-c3ccc(OC)c(OC)c3)ccc2C#N)cc1 | 8.9% (inactive) |
| Oc1c(Br)cccc1/C=N/Nc1c(F)c(F)c(F)c(F)c1F | -10.4% (inactive) |
| Cc1cc(Br)ccc1SCC(=O)OCC(=O)NCc1ccc2c(c1)OCO2 | 4.5% (inactive) |
| COc1cc(Cl)c(C)cc1NC(=O)COC(=O)c1cc(SC)ccc1Cl | 0.1% (inactive) |
| COc1ccc(Cl)cc1NC(=O)[C@@H]1CCCN1C(=O)c1cccs1 | 2.8% (inactive) |
| Brc1ccc(-c2csc(N/N=C/c3ccc4c(c3)OCO4)n2)cc1 | 18.4% (inactive) |
| Cc1ccc(NC(=O)NC(=O)CSc2nnc(-c3ccc(OC(F)F)cc3)n2N)c(C)c1 | -3.1% (inactive) |
| Cc1c(C(=O)NCCN2C(=O)S/C(=C\c3cccs3)C2=O)cccc1[N+](=O)[O-] | 23% (inactive) |
| CCS(=O)(=O)Nc1cccc(-c2cc(-c3ccccc3)c3cc(C)ccc3n2)c1 | -5.6% (inactive) |
| COc1ccc(NC(=O)CN2C(=O)C(c3ccccc3)=NC23CCCCCC3)cc1OC | -1.4% (inactive) |
| CC(C)NC(=S)N1CCN(S(C)(=O)=O)CC1 | 0.6% (inactive) |
| O=C(NCCc1ccccn1)c1cc(-c2ccc(Cl)cc2)nc2ccccc12 | 0.7% (inactive) |
| CCOc1ccc2c(=O)c(-c3ccc4c(c3)OCCCO4)c(C)oc2c1 | 3% (inactive) |
| COC(=O)C1=C(NC(=O)C(C)(C)C)CCS1 | 1.8% (inactive) |
| CCOc1ccc(NC(=S)NC(=O)/C=C/c2ccc(OC)cc2)c([N+](=O)[O-])c1 | 34.7% (inactive) |
| O=C(Nc1nnc(C2COc3ccccc3O2)o1)c1ccc(F)cc1 (configuration not stated) | 3% (inactive) |
| COC(=O)N/N=C/c1ccc(-c2ccc(Cl)c(Cl)c2)o1 | -1.3% (inactive) |
| COC(=O)c1ccc(C(=O)OC)c(NC(=S)N2CCN(c3cc(Cl)ccc3C)CC2)c1 | -1.1% (inactive) |
| OCC(CO)(CO)NCc1ccc(-c2ccccc2)cc1 | 4.4% (inactive) |
| O=C(Oc1ccc([N+](=O)[O-])cc1)c1ccc(Cl)c(S(=O)(=O)N2CCCCC2)c1 | -4.7% (inactive) |
| CCC1CCCCN1C(=S)Nc1ccc(SC(F)F)cc1 (configuration not stated) | 1.7% (inactive) |

| Compound | activation |
| --- | --- |
| Cc1ccc(NC(=O)CN(C)Cc2ccc(F)cc2)c([N+](=O)[O-])c1 | -1% (inactive) |
| CCN(c1ccc(NC(=O)COC(=O)CCc2nc3ccccc3n2-c2ccccc2)cc1)C(C)C | 5.2% (inactive) |
| COc1ccc(C(CC(=O)Nc2ccc(C)cc2)NC(=O)C(F)(F)F)cc1 (configuration not stated) | -0.4% (inactive) |
| O=C(Cn1cnc2ccccc21)N/N=C/c1ccco1 | -5.8% (inactive) |
| COc1ccc(Nc2nc(N)nc(CSC(=S)N3CCC(C)CC3)n2)cc1 | 2.4% (inactive) |
| Cc1cccc(-n2c(C)cc(/C=N/NC(N)=S)c2C)c1 | -1.9% (inactive) |
| N#Cc1c(NC(=O)c2ccc(N3CCOCC3)c([N+](=O)[O-])c2)sc2c1CCCC2 | -0.4% (inactive) |
| COc1cc(/C=N/NC(=O)CCc2n[nH]c(=O)[nH]c2=O)ccc1O | 15.1% (inactive) |
| c1ccc(C2=Nc3cccc4cccc(c34)N2)cc1 | 7% (inactive) |
| CC(=O)Nc1ccc(Nc2c([N+](=O)[O-])cc(S(C)(=O)=O)cc2[N+](=O)[O-])cc1 | -0.7% (inactive) |
| Cc1ccc(/C=N/NC(=O)CNC(=O)COc2ccccc2)o1 | 6.3% (inactive) |
| Cc1nnc(SCC(=O)N2CCOCC2)[nH]c1=O | -6.4% (inactive) |
| O=C(NNC(=S)Nc1ccc(Br)cc1Cl)c1ccco1 | -7.7% (inactive) |
| COc1ccc(CN2C(=O)CC(Cc3ccc(C)cc3)C2=O)cc1OC (configuration not stated) | -1.2% (inactive) |
| CCCn1c(SCC(=O)Nc2ccc(C)c(S(=O)(=O)N3CCOCC3)c2)n[nH]c1=O | -1.4% (inactive) |
| CCOc1ccc(CCNC(=O)CSc2cc(=O)n(C)c3ccc(Cl)cc23)cc1OCC | 0.6% (inactive) |
| CCCN(CCC)c1c([N+](=O)[O-])c(=O)oc2ccccc12 | 2.9% (inactive) |
| COc1ccc(Br)cc1CN(C)CC(=O)Nc1cc([N+](=O)[O-])ccc1OC | -0.1% (inactive) |
| Cc1cccc(NC(=S)Nc2ccc3cn[nH]c3c2)c1 | 0.1% (inactive) |
| Cc1ccc(-c2nn(-c3ccccc3)cc2C(=O)Nc2cccc(S(=O)(=O)N3CCOCC3)c2)cc1 | -0.1% (inactive) |
| CC(=O)Nc1ccc(S(=O)(=O)N2CCN(c3ccc([N+](=O)[O-])c(NCCN4CCOCC4)c3)CC2)cc1 | 8.9% (inactive) |
| CNc1ccc(NC(C)=O)cc1[N+](=O)[O-] | 2.9% (inactive) |
| COc1ccc2c(CN3CCN(S(=O)(=O)c4cccs4)CC3)cc(=O)oc2c1 | 1.6% (inactive) |

| Compound | activation |
| --- | --- |
| COc1ccccc1CN(C)C(=O)C1(c2ccc(Cl)cc2)CC1 | 11.3% (inactive) |
| O=C1N(Cc2ccc3c(c2)OCO3)c2ccccc2C1(O)c1c[nH]c2ccccc12 (configuration not stated) | 65.9% (active) |
| CC1(C)Cc2nc3sc4c(SCC(=O)NC(c5ccccc5)c5ccccc5)ncnc4c3cc2CO1 | 93.6% (active) |
| COc1cc(OC)c(C(=O)OC(C)C(=O)Nc2cc(C(F)(F)F)ccc2Cl)cc1OC (configuration not stated) | 4.1% (inactive) |
| Cc1ccc(-c2nnc(-c3ccc(NC(=O)c4cccs4)cc3)o2)cc1 | 161% (active) |
| CC(C)C(=O)Nc1ccc2c3c(cccc13)CC2 | -4.8% (inactive) |
| COc1ccc2oc(-c3cccc(NC(=O)CSc4ccc(Cl)cc4)c3)nc2c1 | 13.1% (inactive) |
| C/C(=N\NC(=O)CCn1nc(C)cc1C)C(C)(C)C | 2.8% (inactive) |
| O=C(CN1CCN(c2ccccn2)CC1)N1CCc2ccccc21 | 3.8% (inactive) |
| CCn1c2ccccc2c2cc(NC(=O)COC(=O)c3ccccc3Br)ccc21 | 0.6% (inactive) |
| Cc1cc(C)cc(C(=O)N2CCN=C2SCc2ccc([N+](=O)[O-])cc2)c1 | 0.8% (inactive) |
| CC(=O)Nc1ccc(NC(=S)NC(=O)c2ccc([N+](=O)[O-])c(C)c2)cc1 | 0.9% (inactive) |
| Cc1ccc(NC(=O)Nc2ccccc2)c(Br)c1 | 12.1% (inactive) |
| N#C/C(=C/c1cccc([N+](=O)[O-])c1)c1nnc2n1CCCCC2 | 1.1% (inactive) |
| CCOC(=O)C1CCN(c2ccc(C(=O)O)cc2[N+](=O)[O-])CC1 | -3.3% (inactive) |
| C/C(CC1CC(C)(C)OC1=O)=N/Nc1nc(-c2ccccc2)cs1 (configuration not stated) | -0.2% (inactive) |
| Cc1c(Cl)cnc(NC(=O)COC(=O)c2ccc(S(=O)(=O)NCc3ccco3)cc2)c1Cl | 12.8% (inactive) |
| Cc1nc(-c2ccc(NC(=O)c3cccs3)cc2)cs1 | -4.6% (inactive) |
| Cc1cc(C)c[n+](-c2nc3ccccc3nc2[N-]S(=O)(=O)c2cccs2)c1 | 2.1% (inactive) |
| COc1ccc(C(=O)OCC(=O)NC(=O)CCSc2ccccc2)cc1 | 0.6% (inactive) |
| O=C(CCCN1C(=O)/C(=C/c2ccco2)SC1=S)Nc1ccccc1 | 2.1% (inactive) |
| COc1ccc(-c2csc(NC(=O)CCCc3cccs3)n2)cc1 | -1.8% (inactive) |
| O=C(Nc1ccc2c(c1)OCO2)c1ccc(N2C(=O)c3ccccc3C2=O)cc1 | 23.5% (inactive) |
